Results on 20 compounds are retold here after PubChem BioAssay (Tox21).

Where “and” joins values, the source holds several entries; their conditions need not be identical. Equal entries are not always repeated. Results filed as inconclusive are left out. Calls of active or inactive are those of the source. Unless noted, calls follow the shape of the dose curve; as a rule, active = well fitted curve in the direction sought with a large enough effect in the repeat runs; inconclusive = weak or mixed curves; inactive = no such curve, though single readings can be large; an effect the other way counts as inactive or inconclusive.

Test [1] is described as follows: qHTS assay to identify aromatase inhibitors - cell viability counter screen (AID 743084;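 also: cells stimulated with testosterone during compound exposure; nearly all actives have a fitted effect of over 55% in size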; also: potency is read from the fitted curve at half-maximal effect). (In general: qHTS replaces the single test concentration by a dilution series.)
In test [2] the target is Aryl hydrocarbon receptor (Homo sapiens) (UniProt P35869). In words: qHTS assay to identify small molecule that activate the aryl hydrocarbon receptor (AhR) signaling pathway (AID 743085). Also: nearly all actives have a fitted effect of over 15% in size. Also: potency is read from the fitted curve at half-maximal effect.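 As to activation: HG2L7.5c1 human HepG2 liver cells with stably integrated DRE-driven firefly reporter; series mostly up to about 70 µM.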 Summed up:
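HepG2 cells (HG2L7.5c1) stably carrying a firefly luciferase reporter driven by 20 dioxin responsive elements were exposed to compound for 24 h at 37C after a 5 h settling period; luminescence rise (ONE-Glo) indicated activation.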

Test [3] concerns the target Peroxisome proliferator-activated receptor gamma (Homo sapiens) (UniProt P37231). The test can be described thus: qHTS assay to identify small molecule agonists of the peroxisome proliferator-activated receptor gamma (PPARg) signaling pathway (AID 743094; active = well fitted activation curve with a large enough effect in the signal ratio in the repeat runs, not every such curve was filed as active; the % refers to the signal ratio). In a few lines: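 HEK293H PPARg-bla cells, 5 h settle at 37C/5% CO2; compound (DMSO) 17 h, 37C; B/G FRET substrate 1 h RT; fluorescence intensity read-out. qHTS format.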

Test [4] in a line: qHTS assay for small molecule agonists of the antioxidant response element (ARE) signaling pathway - cell viability counter screen (AID 743203; calls by dose curve; also: nearly all actives have a fitted effect of over 55% in size; also: potency is read from the fitted curve at half-maximal effect). In a few lines:
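Luminescence read-out (CellTiter-Glo, 30 min at room temperature) measured cell viability in the same wells as the ARE beta-lactamase reporter. HepG2 ARE-bla cells were treated with compounds for 16 hrs at 37C/5% CO2.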

Test [5] in a line: qHTS assay for small molecule activators of the heat shock response signaling pathway (AID 743210; active = well fitted activation curve with a large enough effect in the signal ratio in the repeat runs, with a control signal flat, not every such curve was filed as active; the % refers to the signal ratio;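 also: HeLa cells with beta-lactamase reporter driven by heat shock elements; series mostly up to about 63 µM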). Summed up: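 Activation of heat shock element-controlled beta-lactamase expression is measured in HeLa cells by LiveBLAzer FRET fluorescence, with compound exposure lasting 5 h at 37 C and substrate loading 2.5 h at room temperature.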
Test [6] in a line: qHTS assay to identify small molecule antagonists of the peroxisome proliferator-activated receptor gamma (PPARg) signaling pathway - cell viability counter screen (AID 743194). Also: nearly all actives have a fitted effect of over 55% in size. Also: potency is read from the fitted curve at half-maximal effect. To be noted: Potency: co-treated with 50 nM rosiglitazone unless noted. In a few lines: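 PPARg-UAS-bla HEK293H cells were plated, rested 5 h at 37 C, then treated with compounds plus rosiglitazone (50 nM final) for 17 h at 37 C; viability was then read by CellTiter-Glo luminescence after 30 min at room temperature.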

Test [7] is described as follows: qHTS assay for small molecule activators of the heat shock response signaling pathway - cell viability counter screen (AID 743209). Also: nearly all actives have a fitted effect of over 50% in size. Also: potency is read from the fitted curve at half-maximal effect. In a few lines:
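HSE-bla HeLa; 1500 cells/well; overnight 37 C, 5% CO2; compound 5 h 37 C; LiveBLAzer B/G substrate 2.5 h RT; CellTiter-Glo 30 min RT; luminescence.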

Test [8] in a line: qHTS assay to identify small molecule that activate the aryl hydrocarbon receptor (AhR) signaling pathway - cell viability counter screen (AID 743086). Also: nearly all actives have a fitted effect of over 45% in size. Also: potency is read from the fitted curve at half-maximal effect. Summed up: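 HepG2-AhR-luc (HG2L7.5c1) cells, 4000/well, were preincubated 5 h at 37C, exposed to compound in qHTS format for 24 hr at 37C, then given CellTiter-Fluor for 30 min; viability was read as fluorescence in the reporter wells.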

Test [9] has as its target Peroxisome proliferator-activated receptor gamma (Homo sapiens) (UniProt P37231). The test can be described thus: qHTS assay to identify small molecule antagonists of the peroxisome proliferator-activated receptor gamma (PPARg) signaling pathway (AID 743191; calls by dose curve; also: nearly all actives have a fitted effect of over 30% in size; also: potency is read from the fitted curve at half-maximal effect). In a few lines:
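GeneBLAzer PPARg UAS-bla HEK293H cells carrying a UAS-driven beta-lactamase reporter were plated at 3000 cells/well, preincubated 5 h at 37C, then given compound for 17 h at 37C; LiveBLAzer B/G FRET substrate was read after 1 h at room temperature.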

Test [10] is described as follows: qHTS assay for small molecule agonists of the antioxidant response element (ARE) signaling pathway (AID 743202; active = well fitted activation curve with a large enough effect in the signal ratio in the repeat runs, not every such curve was filed as active; the % refers to the signal ratio; also: potency is read from the fitted curve at half-maximal effect). In a few lines:
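Steps: seed ARE-bla HepG2 cells (2,000/well); incubate 5 h at 37 C; add compounds by pin tool; incubate 16 h at 37 C; add FRET substrate; read fluorescence after 2 h at RT.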
% is scaled to controls: 0 for no effect and ±100 for the full control effect.

Sequence of Aryl hydrocarbon receptor (Homo sapiens) (P35869 whole entry, looked up): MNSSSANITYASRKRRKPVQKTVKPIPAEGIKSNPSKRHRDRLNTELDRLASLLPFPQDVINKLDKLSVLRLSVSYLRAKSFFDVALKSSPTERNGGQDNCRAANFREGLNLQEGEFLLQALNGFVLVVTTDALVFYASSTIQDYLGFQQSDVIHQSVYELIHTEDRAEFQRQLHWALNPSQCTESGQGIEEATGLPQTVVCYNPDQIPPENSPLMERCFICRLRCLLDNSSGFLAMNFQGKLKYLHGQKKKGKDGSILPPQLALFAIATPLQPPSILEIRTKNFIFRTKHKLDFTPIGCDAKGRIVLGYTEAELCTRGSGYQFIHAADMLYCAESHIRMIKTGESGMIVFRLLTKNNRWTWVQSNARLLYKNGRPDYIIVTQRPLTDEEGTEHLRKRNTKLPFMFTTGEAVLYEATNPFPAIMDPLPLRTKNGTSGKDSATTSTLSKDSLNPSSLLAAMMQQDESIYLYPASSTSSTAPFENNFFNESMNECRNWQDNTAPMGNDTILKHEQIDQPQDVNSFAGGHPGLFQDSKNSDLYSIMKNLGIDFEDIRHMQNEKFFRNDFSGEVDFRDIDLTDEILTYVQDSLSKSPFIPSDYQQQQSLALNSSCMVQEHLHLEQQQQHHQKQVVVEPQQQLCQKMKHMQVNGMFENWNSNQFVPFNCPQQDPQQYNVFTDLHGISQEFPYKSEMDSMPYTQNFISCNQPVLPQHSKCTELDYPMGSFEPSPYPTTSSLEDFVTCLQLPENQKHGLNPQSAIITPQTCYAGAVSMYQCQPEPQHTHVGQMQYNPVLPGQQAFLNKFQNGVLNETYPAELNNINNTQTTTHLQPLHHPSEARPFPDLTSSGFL
Sequence of Peroxisome proliferator-activated receptor gamma (Homo sapiens) (P37231 whole entry, looked up): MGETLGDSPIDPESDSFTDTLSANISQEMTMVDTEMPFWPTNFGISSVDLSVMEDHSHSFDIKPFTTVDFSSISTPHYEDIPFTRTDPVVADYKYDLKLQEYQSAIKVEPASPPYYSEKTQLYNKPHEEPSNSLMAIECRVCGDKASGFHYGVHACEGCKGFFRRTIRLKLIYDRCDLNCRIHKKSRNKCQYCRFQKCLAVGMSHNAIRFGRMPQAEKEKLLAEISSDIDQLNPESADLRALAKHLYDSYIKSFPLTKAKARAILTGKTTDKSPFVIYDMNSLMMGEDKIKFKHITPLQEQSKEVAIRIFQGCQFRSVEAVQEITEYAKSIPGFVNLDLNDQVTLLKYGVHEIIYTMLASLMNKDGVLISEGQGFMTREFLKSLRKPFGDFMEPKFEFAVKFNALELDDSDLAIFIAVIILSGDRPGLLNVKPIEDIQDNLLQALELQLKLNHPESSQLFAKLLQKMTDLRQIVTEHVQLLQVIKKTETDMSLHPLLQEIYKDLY

Consider `CC(C)Oc1cccc(NC(=O)c2ccccc2C(F)(F)F)c1`, for which the Potency result in [1], in test [3], in [4] and in [5] was “inactive” throughout. Further, in test [2], the Potency is 9.97 µM (active).

As for `Cc1cc(N=Nc2ccccc2C)ccc1N`, the Potency was 24.3 µM (active) in test [1]; 7.7 µM (active) and 4.33 µM (active) in [2]. In addition, the Potency result in [6], in test [4] and in test [7] was “inactive” throughout.

As to `O=c1ssc(Cl)c1Cl`, the Potency in [1] was 17.2 µM (active); in [6], 38.9 µM (active); in test [4], 24.3 µM (active); in test [7] it was 49 µM (active). Besides, the Potency entry in [2] is “inactive”.

Take `COc1ccc(/C(=C/C(=O)N2CCOCC2)c2ccc(Cl)cc2)cc1OC`: the Potency result in [1], in test [2], in [3], in test [4], in test [7] and in [5] was “inactive” each time.

As for `CCC(C)c1cc([N+](=O)[O-])cc([N+](=O)[O-])c1OC(=O)C=C(C)C` (centres undefined), the Potency in test [1] is 24.3 µM (active); in test [6], 54.9 µM (active); in [4] it was 27.3 µM (active). Besides, the Potency entry in [2] and in test [7] was “inactive” throughout.

As for `Oc1c(Cl)c(Cl)cc(Cl)c1Cl`, the Potency entry in test [1], in test [8], in test [6] and in [7] was “inactive” in each case. Also, the Potency in [9] is 3.78 µM (active).

For `CCCCCCCCCC[N+](C)(C)CCCCCCCCCC`, the Potency was 21.1 µM (active) and 61.1 µM (active) in test [1]; 15.5 µM (active) in test [6]; 43.3 µM (active) in test [4]; 34.7 µM (active) in test [7]. Besides, the Potency result in [2] is “inactive”.

In the case of `CCCN(CCC)c1c([N+](=O)[O-])cc(S(N)(=O)=O)cc1[N+](=O)[O-]`, the Potency in [1] was 32.7 µM (active); in [8], 44.4 µM (active); in test [9], 37 µM (active); in [6], 58.6 µM (active); in [4] it was 29.1 µM (active).

For the compound `C[C@]12Cc3nonc3C[C@@H]1CC[C@@H]1[C@@H]2CC[C@@]2(C)[C@H]1CC[C@]2(C)O`, the Potency entry in test [1], in [2], in test [6], in test [4], in test [7] and in [5] was “inactive” in each case. Also, in test [10], the Potency was 8.41 µM (active).

With `CC(C)(C)OO`, the Potency entry in test [1], in test [8], in [3], in test [9], in test [6] and in test [4] was “inactive” in each case. The Potency entry in [7] is “inactive”.

Consider `CC(C)[C@H](C(=O)O[C@H](C#N)c1cccc(Oc2ccccc2)c1)c1ccc(Cl)cc1`, for which the Potency entry in [1], in test [2], in test [6], in [10], in test [4] and in test [7] was “inactive” in each case.

In the case of `CCCCCCCCCCCCCCCCCCn1cc[n+](C)c1`, the Potency in test [1] was 21.6 µM (active); in [4] it was 15.3 µM (active); in [7] it was 43.4 µM (active). The Potency entry in test [2] is “inactive”.

Consider `O=C(O)c1cc[c]([Hg][Cl])cc1`, for which the results for the Potency in [1] and in test [4] were 61.1 µM (active) and 54.5 µM (active), respectively. For the same compound, the Potency result in test [2] is “inactive”.

Turning to `CN(C)C(=S)[S-].CN(C)C(=S)[S-].[Cu+2]`, the Potency in test [1] was 1.87 µM (active); in test [6], 2.12 µM (active); in test [10], 1.49 µM (active); in [4] it was 3.33 µM (active). Moreover, the Potency result in test [2] is “inactive”.

With `CCCCCCCCCCCCCCCC[n+]1ccccc1`, the Potency in test [1] was 32 µM (active) and 54.5 µM (active) and 60.3 µM (active); in test [6], 26.6 µM (active) [middle of 4 runs]; in test [4], 26.9 µM (active) [middle of 4 runs]; in test [7], 28.8 µM (active) and 24.5 µM (active) and 48.3 µM (active). Also, the Potency result in [2] was “inactive”.

For `Nc1ccccc1C(=O)Oc1ccc2ccccc2c1`, the Potency entry in [1], in [8], in test [3], in test [6] and in [4] was “inactive” each time. Also, the Potency in [10] is 21.7 µM (active).

For the compound `COc1cccc(C(=O)CCN[C@@H](C)[C@H](O)c2ccccc2)c1`, the Potency entry in test [1], in test [8], in [3], in test [9] and in [6] was “inactive” throughout.

With `O=C(CBr)c1ccc(O)cc1`, the Potency result in test [1], in [2], in test [6] and in test [4] was “inactive” in each case.

As to `O=C(NC(=O)c1c(F)cccc1F)Nc1cc(Cl)c(OC(F)(F)C(F)F)c(Cl)c1`, the Potency result in test [1], in test [9], in test [6], in test [4], in [7] and in [5] was “inactive” each time. In [2], the Potency was 0.137 µM (active).

As for `S=C=Nc1cccc2ccccc12`, the Potency in test [1] is 30.3 µM (active); in test [2], 13.5 µM (active); in [4] it was 15.2 µM (active). The Potency result in test [9] is “inactive”.
